# Shown are actives, neighbours in structure and some others; about 2.2% of the full set was active somewhere.
# Nrf2 block = Nrf2 qHTS screen for inhibitors. A549 ARE-Fluc reporter, luciferase luminescence, 18-24 h. Potency, µM (series often up to 46 µM), without a hit: at the top dose activity change, negative = inhibition, usual class: inhibitors. actives 2.1% (n = 360,000); note: potency is the fitted concentration of half-maximal effect; % is set by controls: 0 for no effect and ±100 for the full control effect; nearly all actives have a fitted effect of over 60% in size
#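 Quantitative HTS in A549 cells stably bearing an antioxidant response element-firefly luciferase construct. Inhibition of Nrf2-driven transcription was scored by luminescence after 18-24 h of compound exposure at 37 °C.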
# miR-21 reporter = qHTS Assay for Modulators of miRNAs and/orActivators of miR-21; HeLa miR-21 FLuc reporter, luciferase, 48 h; Potency, µM (series often up to 38.3 µM), inactives show at the top dose activity change, positive = activation, usual class: activators; 340,000 tested, under 10 active;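 note: % of control where 0% means no effect; miR-21 action dims this reporter so a rising signal means less miR-21 action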
#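 Compounds were titrated across several concentrations (up to approximately 40 uM) and incubated 48 hours with HeLa miR-21-FLuc reporter cells (miR-21 target sequence downstream of FLuc, endogenous miR-21). Readout was firefly luciferase luminescence after lytic detection reagent.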
# B2AR arrestin = qHTS assay of beta-arrestin-biased ligands of beta2-adrenergic receptor | beta-arrestin recruitment to beta2AR, cell-based reporter | Potency, µM (highest dose often 46.1 µM), without a hit: top-dose activation, actives largely listed as activators | actives 0.02% (n = 330,000);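 note: potency is the fitted concentration of half-maximal effect; 0% = DMSO controls and full agonism = EC100 isoproterenol or metaproterenol; nearly all actives have a fitted effect of over 65% in size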
# Target sequence (P07550 whole entry, looked up): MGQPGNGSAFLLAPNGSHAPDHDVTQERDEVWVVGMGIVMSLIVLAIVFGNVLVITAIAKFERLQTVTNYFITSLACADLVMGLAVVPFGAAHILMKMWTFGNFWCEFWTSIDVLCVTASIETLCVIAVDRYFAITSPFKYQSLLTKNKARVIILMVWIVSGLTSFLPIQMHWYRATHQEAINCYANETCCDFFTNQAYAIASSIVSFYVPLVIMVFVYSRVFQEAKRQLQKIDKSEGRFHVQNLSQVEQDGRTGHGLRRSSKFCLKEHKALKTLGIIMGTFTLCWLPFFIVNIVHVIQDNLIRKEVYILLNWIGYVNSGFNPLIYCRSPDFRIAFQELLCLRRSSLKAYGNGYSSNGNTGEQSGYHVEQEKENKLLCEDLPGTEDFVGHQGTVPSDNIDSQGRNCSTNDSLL
# A549 viability = Nrf2 qHTS screen for inhibitors: counterscreen for cytotoxicity; A549 ARE-Fluc cells, CellTiter-Fluor viability, 18-24 h; Potency, µM (series often up to 46 µM), without a hit: top-dose activity change, negative = cytotoxicity, most hits filed as inhibitors; actives 0.16% (n = 390,000); note: potency is the fitted concentration of half-maximal effect; % is set by controls: 0 for no effect and ±100 for the full control effect
#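 Cytotoxicity counterscreen: CellTiter-Fluor fluorescence was measured in A549 ARE_Fluc cells after 18-24 h of compound exposure in a concentration series. The subsequent BugLite luminescent read reports ARE-luciferase activity.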
# Nrf2 ARE act = qHTS of Nrf2 Activators | AREc32 ARE-luciferase reporter (MCF7-derived line), luminescence, 24 h | Potency, µM (doses to about 46.1 µM), without a hit: at the highest dose activation, hits mostly activators | actives 0.31% (n = 410,000) | AID 624171, 2012; note: potency is the fitted concentration of half-maximal effect; % of control where 0% means no effect; nearly all actives have a fitted effect of over 65% in size
#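 ARE activation measured as luciferase luminescence (Steady-Glo, 30 min RT) in AREc32_Fluc cells after 24 hr compound exposure at 37 deg C, 5% CO2; cells seeded overnight at 1000/well in OPTI-MEM, 5% FBS.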
# An asterisk follows results filed as active; ? = inconclusive; / = no result shown; [ ] = remark or other dose. Calls come from the whole dose curve; as a rule, active = well fitted curve in the direction sought with a large enough effect; inconclusive = small, poorly fitted or top-dose-only effect, or another doubt; inactive = no such curve, though single readings can be large; an effect the other way counts as inactive or inconclusive.
SMILES,Nrf2 block,miR-21 reporter,B2AR arrestin,A549 viability,Nrf2 ARE act
COc1ccc(NC(=O)Cn2c3ccc(OC)cc3c3nc4n(c(=O)c32)CCS4)cc1,23µM*,-5%,0%,0%,0%
COc1ccc(-c2nc(-c3cccs3)no2)cc1,?,5%,-1%,5%,2%
Cc1cc(C(=O)N/N=C/c2ccc([N+](=O)[O-])s2)c2ccccc2n1,?,7%,0%,?,0%
COc1ccc(CNC(=O)CSc2ccc(Br)cc2)cc1OC,23µM*,-2%,0%,1%,-1%
CCCNC(=O)Cc1c(C)n(C(=O)c2ccc(Cl)cc2)c2ccc(OC)cc12,18µM*,9%,0%,-20%,0%
Cc1ccc(NC(=O)c2oc3ccccc3c2NC(=O)c2ccc(F)c(F)c2)cc1,-17%,-1%,/,2%,-1%
COc1cccc(N2CCN(C(=O)C3CCCN(S(=O)(=O)c4ccc(Br)s4)C3)CC2)c1 (stereo unspecified),16µM*,?,/,-5%,5%
CCOC(=O)c1ccc(N2C(=O)c3n[nH]c(-c4cccs4)c3C2c2ccc(OCC)cc2)cc1 (stereo unspecified),?,?,/,-24%,-3%
O=C(Nc1nc(-c2cccc([N+](=O)[O-])c2)cs1)C(c1ccccc1)c1ccccc1,15µM*,3%,0%,?,1%
CCN(CC)CCCNC(=O)c1ccc2c(c1)N(Cc1c(F)cccc1Cl)C(=O)c1ccccc1S2,13%,14%,/,1%,-2%
O=C(CSc1nc2ccccc2c(=O)n1Cc1ccco1)c1ccccc1,18µM*,0%,0%,14%[1.84 µM],5%
O=C(Cc1cccc2ccccc12)Nc1ccc(-c2cc3ccccc3oc2=O)cc1,5.8µM*,13%,0%,-6%,-3%
COc1cccc(C(=O)COc2ccc(NC(=O)c3cccs3)cc2)c1,?,0%,0%,-21%,3%
CN(c1ccc(F)cc1)S(=O)(=O)N1CCCC(C(=O)NCc2ccccc2Cl)C1 (stereo unspecified),?,25%,/,-8%,0%
c1ccc(-c2nc(NC3CCCC3)c3ccccc3n2)cc1,23µM*,3%,0%,?,25%
Cc1cccc(N2CCN(C(=O)C3CCCN(S(=O)(=O)c4c(C)noc4C)C3)CC2)c1C (stereo unspecified),?,/,/,-18%,1%
COc1ccc(C2c3ccccc3Oc3ncn(CCN4CCOCC4)c(=N)c32)cc1OC (stereo unspecified),?,/,/,0%,/
CN(C)c1ccc(C(CNS(=O)(=O)c2ccc(Br)cc2)N2CCCC2)cc1 (stereo unspecified),/,-1%,/,7%,-1%
COc1ccc(S(=O)(=O)c2c(C(=O)c3ccc(C)c(C)c3)cnc3ccc(C)cc23)cc1,-9%,11%,/,-2%,29%
COC(=O)CCNC(=O)Cc1c(C)n(C(=O)c2ccc(Cl)cc2)c2ccc(OC)cc12,0%,5%,0%,0%,0%
COc1cccc(NC(=O)c2oc3ccccc3c2NC(=O)c2ccc(OC(C)C)cc2)c1,26%,-34%,/,3%,0%
COc1ccc(-c2nn(C)c3sc(C(=O)Nc4cc(OC)c(OC)c(OC)c4)cc23)cc1OC,23µM*,-1%,/,?,4%
Cc1cc(CNC(=O)COc2ccc(F)cc2F)c2ccccc2n1,16µM*,-4%,0%,-6%,3%
Cc1cc2c(s1)c1cnn(Cc3c(C)cc(F)cc3C)c(=O)c1n2C,7%,/,/,3%,/
Cc1nnc2c(Nc3cccc(O)c3)nc3ccccc3n12,3%,-7%,/,2%,3.2µM*
SMILES,Nrf2 block,miR-21 reporter,B2AR arrestin,A549 viability,Nrf2 ARE act
CCC(=O)N1CCc2cc(Br)cc(S(=O)(=O)N3CCC(C(=O)NC(C)(C)C)CC3)c21,-4%,-1%,0%,1%,-1%
CC(=O)c1ccc(N2CCN(c3ncnc4c3nc3n4CCCC3)CC2)cc1,23µM*,?,/,-5%,0%
CC(C)Oc1ncnc2c1[nH]c1ccccc12,8.2µM*,3%,-1%,-12%,8%
O=c1c2ccccc2nc(SCc2nc3ccccc3s2)n1Cc1ccco1,4.6µM*,-4%,-1%,19%[1.84 µM],0%
O=c1cc(-c2ccncc2)oc2c1ccc1ccccc12,18µM*,0%,0%,-14%,3%
Cc1ccc(-n2ncc(C(=O)NCCc3ccsc3)c2C2CCN(C(=O)OC(C)(C)C)CC2)c(C)c1,?,5%,/,-8%,-1%
CCCSC1=C(C#N)C(c2ccc(OC)cc2)C2=C(CC(C)(C)CC2=O)N1 (stereo unspecified),23µM*,10%,2%,-29%,0%
COc1ccc(NC(=O)CC2C(=O)N(c3ccc(C)cc3)C(=O)N2Cc2cccnc2)cc1 (stereo unspecified),-6%,1%,/,-2%,0%
Cc1nc(-c2ccccc2)sc1-c1nc(-c2cccnc2)ncc1S(=O)(=O)c1ccccc1,23µM*,-2%,-1%,?,-1%
COc1cc2ncc3c(-c4ccccc4)nn(CC(=O)NC4CCCCC4)c3c2cc1OC,?,-3%,/,0%,0%
Cc1cccc(N2CCN(C(=O)C3CCC(CNS(=O)(=O)c4ccc(Br)s4)CC3)CC2)c1C (stereo unspecified),?,1%,/,0%,0%
CCOc1ccc(CNC(=O)CCS(=O)(=O)c2cc3c(cc2Cl)NC(=O)CO3)cc1OC,?,-8%,/,-4%,3%
Cc1ccnn1CC(=O)N/N=C/c1cccs1,2%,-10%,0%,4%,-2%
Cc1cc(NC(=O)C2CCCN2C(=O)Nc2cccc(Cl)c2)ccc1-n1cnnn1 (stereo unspecified),16µM*,-7%,0%,-3%,-1%
O=C(NCC(c1cccs1)S(=O)(=O)c1cccs1)c1ccc(Cl)cc1 (stereo unspecified),/,6%,/,-3%,7%
Cc1cccc(N2CCN(C(=O)c3cc(S(=O)(=O)N4CCOCC4)cn3C)CC2)c1C,-12%,0%,-1%,-3%,-1%
CC(C)c1ccc(OCc2cc(=O)n3c(-c4ccccc4)csc3n2)cc1,1%,-11%,/,0%,0%
O=C1N/C(=N\N=C\c2cccnc2)SC1Cc1ccc(SC(F)F)cc1 (stereo unspecified),16µM*,3%,0%,-21%,0%
O=c1cc(-c2ccco2)oc2c1ccc1ccccc12,-16%,1%,-1%,6%,?
CC(=O)Oc1ccccc1/C=C/c1ccc2ccccc2[n+]1C,?,-34%,4%,?,11µM*
COc1ccc(CNC(=O)c2csc(Cc3ccc(OC)cc3)n2)cc1,/,0%,0%,-2%,3%
O=C(CN1C(=O)COc2ccc(S(=O)(=O)N3CCCC3)cc21)N1CCN(c2cccc(C(F)(F)F)c2)CC1,-19%,11%,/,-1%,0%

# Compound activity deposited in PubChem by National Center for Advancing Translational Sciences (NCATS).
